Assay outcomes as filed in PubChem BioAssay.
Compounds with a hit are over-represented: about 2% of the library has one in this group of screens.
Mcl-1 Bim block: inhibitors of Bim-Mcl-1 interaction, human. actives 0.1% (n = 190,000). Bead-based flow cytometry, Bim peptide-Mcl-1 binding. Q07820. inhibition, % at 10 µM. AID 1009; in the data active = inhibition above about 40%;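 note: 0% = no compound tracer wells and 100% = peptide blocker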
MCL1-BIM inh: MCL1-BIM-BH3 interaction inhibition (human); inhibition, % at 10.9 µM; Q07820; GST-MCL1 / FITC-Bim-BH3 fluorescence polarization; actives 0.68% (n = 320,000);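 active = inhibition above the mean inhibition of all tested compounds plus 3 SD, set per campaign, cut at about 40% in these data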;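 note: 0% = DMSO wells and 100% = unlabeled Bim-BH3 peptide control; higher means more loss of mP so more displacement of Bim peptide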
Mcl1 Bid PPI: disrupts binding of human Mcl-1 to Bid peptide; inhibition, % at 21.7 µM; actives 0.97% (n = 220,000); TR-FRET Mcl-1/Bid-Dy647 peptide binding, 1536-well;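 active = compounds that cut the binding signal by more than half at the single screening dose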;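 note: His-tagged Mcl-1 with europium anti-His antibody binding Bid BH3 peptide; 0% = Mcl-1 plus peptide wells and 100% = peptide-only wells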
Mcl1-Noxa inh: Mcl-1/Noxa interaction inhibition. inhibition, % at 21.7 µM. AID 1022. TR-FRET Mcl-1/Noxa peptide binding, 2 h. Q07820. actives 1.5% (n = 220,000);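 active = compounds that cut the protein-peptide binding signal by more than 50% relative to plate controls in a single-dose test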;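 note: His-tagged Mcl-1 with rhodamine Noxa BH3 peptide and terbium anti-His antibody; 0% = Mcl-1 plus Noxa peptide wells and 100% = peptide-only wells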
BCLXL inh confirm: counter-screen for MCL1 inhibitors: confirmation of human Bcl-xL inhibitors; actives 54% (n = 1,700); GST-Bcl-xL / FITC-Bim BH3 peptide FP binding; shares compounds with MCL1-BIM inh; inhibition, % at 10.9 µM;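 active = inhibition above a cutoff equal to the mean inhibition of all tested compounds plus 3 SD, cut at about 30% in these data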;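 note: 0% = DMSO wells and 100% = unlabeled Bim BH3 control peptide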
Target sequence (Q07817 whole entry, looked up): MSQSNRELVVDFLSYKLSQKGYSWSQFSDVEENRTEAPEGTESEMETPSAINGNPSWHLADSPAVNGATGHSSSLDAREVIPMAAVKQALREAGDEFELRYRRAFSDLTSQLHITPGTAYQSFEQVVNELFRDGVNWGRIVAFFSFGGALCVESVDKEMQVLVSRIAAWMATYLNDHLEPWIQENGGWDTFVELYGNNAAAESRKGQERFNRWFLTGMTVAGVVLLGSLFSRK
MCL1 BIM confirm: MCL1-BIM-BH3 interaction inhibition, confirmation. actives 61% (n = 1,700). inhibition, % at 10.9 µM. GST-MCL1 / FITC-Bim-BH3 fluorescence polarization. shares compounds with MCL1-BIM inh;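 active = inhibition above the average of all tested compounds plus 3 SD, cut at about 40% in these data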;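 note: 0% = DMSO wells and 100% = unlabeled Bim-BH3 control peptide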
* hit, by the source's call; . = no result given; + = active, no number.

SMILES | Mcl-1 Bim block | MCL1-BIM inh | Mcl1 Bid PPI | Mcl1-Noxa inh | BCLXL inh confirm | MCL1 BIM confirm
O=C(O)C(c1ccccc1)N1C(=O)/C(=C\c2ccc(O)c(O)c2)SC1=S (stereo unspecified) | . | 69.8* | . | . | 63.3* | 88.4*
COc1ccccc1S(=O)(=O)NCc1ccc(C(=O)NC2CCC(O)CC2)cc1 (stereo unspecified) | . | 0.6 | . | . | . | .
O=C1NC2(CCCCCC2)C(=O)N1Cc1ccccc1Cl | . | 8.5 | . | . | . | .
Cc1cnc(NC(=O)c2sc(Nc3ccccc3)nc2N)o1 | . | -2.1 | -49.5 | 3.8 | . | .
O=C(NCc1cccnc1)C1CC(c2ccccc2Cl)=NO1 (stereo unspecified) | . | 2.4 | . | . | . | .
Cc1cccc(C2Nc3cccc4cccc(c34)N2)c1 | . | 33.7 | . | . | . | .
Cc1ccc(-c2[nH]c(=O)n3ccncc23)s1 | 2.0 | 56.5* | -89.7 | 8.9 | 66.0* | 91.0*
Brc1cccc(C=Nc2cccc3ncccc23)c1 | . | -8.7 | . | . | . | .
CCCCC1=CC2=C(c3ccco3)C(=O)C(C)(OC(=O)c3ccc(OC)cc3)C(=O)C2=CN1CC(C)C (stereo unspecified) | . | 12.9 | -90.7 | -31.5 | . | .
COC(=O)c1nnn(-c2nc(N3CCOCC3)nc(N3CCOCC3)n2)c1C | -1.0 | 2.6 | -15.5 | 4.1 | . | .
COc1cccc(Cn2c(=S)[nH]c3ccc(N4CCOCC4)cc3c2=O)c1 | 1.0 | 41.1* | -36.4 | 23.4 | -24.5 | -19.5
CCCCC1=CC2=C(c3ccco3)C(=O)C(C)(OC(=O)c3ccc(OC)cc3)C(=O)C2=CN1CCCN(CC)CC (stereo unspecified) | . | 53.3* | -53.7 | 8.6 | 157.9* | +
Cc1ccc2c3c(cccc13)-c1ccccc1C2=O | 11.0 | 42.1* | -1.1 | 13.1 | 27.1 | 30.6
O=C(O)C1CCC(Cn2c(SCc3cc(=O)n4cc(Cl)ccc4n3)nc3ccsc3c2=O)CC1 (stereo unspecified) | 4.0 | -2.9 | -25.9 | 1.7 | . | .
CCCCn1c(N)c(N(CC(C)C)C(=O)C2CC(=O)N(Cc3ccccc3)C2)c(=O)[nH]c1=O (stereo unspecified) | . | -10.3 | . | . | . | .
O=C(CCOc1ccccc1)N1CCN(c2ccc(O)cc2)CC1 | . | 10.3 | -45.0 | 26.4 | . | .
COC(C(=O)N/N=C(\C)c1ccc(O)cc1)c1ccccc1 (stereo unspecified) | . | -6.5 | . | . | . | .
C=CCNc1ncnc2c1[nH]c1ccc(C)cc12 | -1.0 | 9.8 | -6.1 | 26.2 | . | .
O=C(/C=C/c1ccc(Br)o1)OCc1nc2ccsc2c(=O)[nH]1 | . | 48.7* | . | . | 37.5* | 86.5*
O=C(c1ccco1)N1CCN(Cc2ccccc2Br)CC1 | . | 2.0 | . | . | . | .
Cc1ccc(-n2nc(-c3cccnc3)cc2C(=O)N2CCOCC2)c(C)c1 | -1.0 | 8.7 | -18.3 | 8.8 | . | .
N#Cc1c(SCC(=O)N2CCOCC2)nsc1SCC(=O)N1CCOCC1 | -3.0 | 76.1* | 2.8 | 0.9 | 9.3 | 12.0
Cc1ccccc1-n1cnc2c(sc3nc(N4CCOCC4)c4c(c32)CCCC4)c1=O | . | -5.6 | 11.0 | -25.6 | . | .
CCOc1ccc(C2OC34CCCCC3C(C#N)(C#N)C2(C#N)C(=N)O4)cc1OC (stereo unspecified) | -1.0 | 167.2* | -32.8 | 11.8 | 107.3* | 132.7*
COc1ccc(NC(=O)c2nnn(CC(=O)Nc3ccc4c(c3)OCO4)c2N)c(OC)c1 | . | 3.7 | . | . | . | .
SMILES | Mcl-1 Bim block | MCL1-BIM inh | Mcl1 Bid PPI | Mcl1-Noxa inh | BCLXL inh confirm | MCL1 BIM confirm
O=C1C=C(Nc2ccccc2O)c2ccccc2C1=O | -1.0 | 100.4* | -23.1 | 11.0 | 15.1 | 16.1
COc1ccc(NC(=O)c2cc(S(=O)(=O)N3CCCCC3)c[nH]2)cc1Cl | . | 12.1 | . | . | . | .
N#CC1=C(N)C(C#N)(C#N)C(c2cccnc2)C2CCCC=C12 (stereo unspecified) | 0.0 | 81.0* | -9.5 | 30.7 | 75.0* | 84.9*
Cc1c(C)c2c(c(C)c1O)CCC(C)(C(=O)O)O2 (stereo unspecified) | . | 4.1 | . | . | . | .
COc1ccc(C(=O)Nc2ccc(NC(=O)c3cc(OC)c(OC)c(OC)c3)cn2)cc1 | . | 1.1 | . | . | . | .
Cc1c(NC(=O)CSc2ccc3ccccc3n2)c(=O)n(-c2ccccc2)n1C | . | 1.1 | . | . | . | .
CCCCNC(=O)Oc1c(Br)cc2sc(=O)oc2c1Br | . | 77.1* | -23.7 | 51.8* | 36.1* | 58.5*
COc1cccc(/C=N/NC(=O)c2cc3cc([N+](=O)[O-])ccc3s2)c1O | 6.0 | 45.3* | 84.5* | 67.7* | 20.2 | 90.2*
